# Results reported in PubChem BioAssay AID1159580 (chemical genetic matrix, 2015).
# Where “and” joins values, the source holds several entries; their conditions need not be identical. Equal values may be shown once. Screen size: about 5,500 compounds; about 2,000 (36%) were called active. Another 18% or so got no clear call; they are omitted. The list shows a part of the results. Values without a mark were called inactive. No stated cut-off is given here; in the data, active means normalized growth mostly below about 0.91 (no sharp cut-off); inconclusive means no clear call, values can overlap the other calls; inactive means mostly above about 0.92.
# Assay: chemical genetic growth profiling, strain panel (AID 1159580);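 further: tested at 20 µM; growth read once vehicle control cultures reached saturation at 30 °C; 1 = growth at the plate median or of vehicle wells; lower values mean less growth of the strain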
# Details: S. cerevisiae deletion strains, growth OD
compound,measurement,setting,value
COc1cc(O)c(C(=O)O)c(O)c1,normalized growth,"locus YAL013W, strain DEP1, hits give low values",1
same,normalized growth,"locus YAL021C, strain ccr4, hits give low values",0.992
same,normalized growth,"locus YAL026C, strain drs2, hits give low values",0.995
same,normalized growth,"locus YAL030W, strain snc1, hits give low values",0.99
same,normalized growth,"locus YBL061C, strain skt5, hits give low values",1
same,normalized growth,"locus YBR009C, strain hhf1, hits give low values",1
same,normalized growth,"locus YBR021W, strain FUR4, hits give low values",1.02
same,normalized growth,"locus YBR023C, strain chs3, hits give low values",0.998
same,normalized growth,"locus YBR171W, strain sec66, hits give low values",0.971
same,normalized growth,"locus YBR229C, strain ROT2, hits give low values",0.995
same,normalized growth,"locus YBR231C, strain swc5, hits give low values",1
same,normalized growth,"locus YBR279W, strain paf1, hits give low values",0.998
same,normalized growth,"locus YCL011C, strain gbp2, hits give low values",0.988
same,normalized growth,"locus YCL016C, strain dcc1, hits give low values",0.991
same,normalized growth,"locus YCL029C, strain bik1, hits give low values",1.01
same,normalized growth,"locus YCL061C, strain MRC1, hits give low values",0.979
same,normalized growth,"locus YCL069W, strain vba3, hits give low values",0.99
same,normalized growth,"locus YCR088W, strain abp1, hits give low values",0.984
same,normalized growth,"locus YDL005C, strain med2, hits give low values",0.976
same,normalized growth,"locus YDL035C, strain GPR1, hits give low values",1.02
same,normalized growth,"locus YDL040C, strain nat1, hits give low values",0.999
same,normalized growth,"locus YDL074C, strain BRE1, hits give low values",1.02
same,normalized growth,"locus YDL101C, strain DUN1, hits give low values",1
same,normalized growth,"locus YDL134C, strain PPH21, hits give low values",1
same,normalized growth,"locus YDL185W, strain tfp1, hits give low values",0.949
same,normalized growth,"locus YDL192W, strain arf1, hits give low values",1.02
same,normalized growth,"locus YDR001C, strain nth1, hits give low values",0.98
same,normalized growth,"locus YDR069C, strain doa4, hits give low values",1.01
same,normalized growth,"locus YDR101C, strain arx1, hits give low values",1.01
same,normalized growth,"locus YDR137W, strain rgp1, hits give low values",0.974
same,normalized growth,"locus YDR150W, strain NUM1, hits give low values",1
same,normalized growth,"locus YDR159W, strain sac3, hits give low values",1.01
same,normalized growth,"locus YDR162C, strain NBP2, hits give low values",1.01
same,normalized growth,"locus YDR195W, strain ref2",0.987
same,normalized growth,"locus YDR297W, strain sur2, hits give low values",1
same,normalized growth,"locus YDR318W, strain mcm21, hits give low values",1.02
same,normalized growth,"locus YDR334W, strain swr1, hits give low values",0.999
same,normalized growth,"locus YDR335W, strain msn5, hits give low values",0.992
same,normalized growth,"locus YDR388W, hits give low values",1
same,normalized growth,"locus YDR392W, strain spt3, hits give low values",1.01
same,normalized growth,"locus YDR502C, strain sam2, hits give low values",0.998
same,normalized growth,"locus YEL003W, strain gim4, hits give low values",1
same,normalized growth,"locus YEL037C, strain rad23, hits give low values",0.985
same,normalized growth,"locus YEL061C, strain CIN8 (second series), hits give low values",0.981
same,normalized growth,"locus YEL061C, strain CIN8, hits give low values",1
same,normalized growth,"locus YER015W, strain faa2, hits give low values",0.99
same,normalized growth,"locus YER016W, strain bim1, hits give low values",0.989
same,normalized growth,"locus YER110C, hits give low values",1.02
same,normalized growth,"locus YER111C, strain swi4, hits give low values",0.987
same,normalized growth,"locus YER155C, strain BEM2 (second series), hits give low values",0.978
same,normalized growth,"locus YER155C, strain BEM2, hits give low values",0.987
same,normalized growth,"locus YER167W, strain BCK2, hits give low values",1.03
same,normalized growth,"locus YFR010W, strain ubp6, hits give low values",1.01
same,normalized growth,"locus YGL078C, strain dbp3, hits give low values",0.973
same,normalized growth,"locus YGL086W, strain mad1, hits give low values",1.01
same,normalized growth,"locus YGL167C, strain pmr1, hits give low values",0.989
same,normalized growth,"locus YGL173C, strain kem1, hits give low values",0.997
same,normalized growth,"locus YGL227W, strain vid30, hits give low values",0.982
same,normalized growth,"locus YGL240W, strain doc1, hits give low values",0.995
same,normalized growth,"locus YGL248W, strain PDE1, hits give low values",1.01
same,normalized growth,"locus YGL253W, strain hxk2, hits give low values",0.979
same,normalized growth,"locus YGR078C, strain PAC10, hits give low values",1.01
same,normalized growth,"locus YGR135W, strain pre9, hits give low values",1.01
same,normalized growth,"locus YGR229C, strain SMI1, hits give low values",1.02
same,normalized growth,"locus YGR252W, strain gcn5, hits give low values",1
same,normalized growth,"locus YHR013C, strain ard1, hits give low values",0.998
same,normalized growth,"locus YHR027C, strain rpn1, hits give low values",0.978
same,normalized growth,"locus YHR030C, strain SLT2, hits give low values",0.996 and 0.881
same,normalized growth,"locus YHR079C, strain IRE1 (second series), hits give low values",1.01
same,normalized growth,"locus YHR079C, strain IRE1, hits give low values",0.839 (active)
same,normalized growth,"locus YHR094C, strain hxt1, hits give low values",0.997
same,normalized growth,"locus YHR129C, strain ARP1, hits give low values",0.991
same,normalized growth,"locus YHR142W, strain chs7, hits give low values",1.01
same,normalized growth,"locus YHR200W, strain rpn10, hits give low values",1
same,normalized growth,"locus YIL066C, strain RNR3, hits give low values",0.993
same,normalized growth,"locus YIL073C, strain SPO22, hits give low values",1.09
same,normalized growth,"locus YIL125W, strain kgd1, hits give low values",0.979
same,normalized growth,"locus YIR030C, strain dcg1, hits give low values",1.01
same,normalized growth,"locus YJL092W, strain hpr5, hits give low values",0.966
same,normalized growth,"locus YJL095W, strain BCK1 (second series), hits give low values",0.998
same,normalized growth,"locus YJL095W, strain BCK1, hits give low values",1 and 0.914
same,normalized growth,"locus YJL115W, strain asf1, hits give low values",0.979
same,normalized growth,"locus YJL129C, strain trk1, hits give low values",1
same,normalized growth,"locus YJL134W, strain LCB3, hits give low values",0.993
same,normalized growth,"locus YJL154C, strain vps35, hits give low values",0.976
same,normalized growth,"locus YJL164C, strain tpk1, hits give low values",1.02
same,normalized growth,"locus YJL166W, strain qcr8, hits give low values",1
same,normalized growth,"locus YJL168C, strain set2, hits give low values",0.993
same,normalized growth,"locus YJL187C, strain SWE1 (second series), hits give low values",1.01
same,normalized growth,"locus YJL187C, strain SWE1, hits give low values",0.996
same,normalized growth,"locus YJR043C, strain POL32, hits give low values",1.04
same,normalized growth,"locus YJR066W, strain TOR1, hits give low values",0.841
